According to PubChem BioAssay (NCATS):
Results filed as inconclusive are left out. Unmarked numbers belong to inactive results. Calls of active or inactive are those of the source. Calls follow the shape of the dose curve; as a rule, active = well fitted inhibition curve with a large enough effect; inconclusive = small, poorly fitted or top-dose-only effect; inactive = no such curve, though single readings can be large or run the other way.

biological target: Cytochrome P450 3A7 (Homo sapiens) (UniProt P24462); test: Cytochrome P450 family 3 subfamily A member 7 (CYP3A7) small molecule antagonists: luciferase biochemical qHTS assay (AID 1963596); details: P450-Glo CYP3A7 enzyme luminescence, 1 h; series mostly up to 57.4 µM; activity change, negative = inhibition: at the top concentration; also: nearly all actives have a fitted effect of over 40% in size
In short: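 Biochemical CYP3A7 activity measured with P450-Glo system: luciferin formed from proluciferin substrate in NADPH-driven reaction (1 h, room temperature) after 10 min compound preincubation. Signal in relative luminescence units.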
% is scaled to controls: 0 for no effect and ±100 for the full control effect; potency is read from the fitted curve at half-maximal effect.

Chain of Cytochrome P450 3A7 (Homo sapiens) (P24462 whole entry, looked up): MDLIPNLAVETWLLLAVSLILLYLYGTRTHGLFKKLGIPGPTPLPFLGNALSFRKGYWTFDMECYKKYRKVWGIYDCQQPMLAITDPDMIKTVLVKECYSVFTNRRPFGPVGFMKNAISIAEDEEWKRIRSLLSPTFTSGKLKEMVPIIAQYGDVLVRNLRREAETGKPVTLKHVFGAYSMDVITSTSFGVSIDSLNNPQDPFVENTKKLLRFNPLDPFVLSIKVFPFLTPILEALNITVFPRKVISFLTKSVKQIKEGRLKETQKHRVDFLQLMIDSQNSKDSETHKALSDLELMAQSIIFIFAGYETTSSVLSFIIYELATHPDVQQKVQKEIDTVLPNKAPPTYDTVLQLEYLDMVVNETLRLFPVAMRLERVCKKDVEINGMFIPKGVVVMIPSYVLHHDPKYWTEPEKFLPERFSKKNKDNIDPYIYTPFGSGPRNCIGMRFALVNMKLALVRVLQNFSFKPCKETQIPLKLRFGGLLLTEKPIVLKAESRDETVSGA

Q: `O=C(O)c1cc(O)c2c(O)c3c(O[C@@H]4O[C@H](CO)[C@@H](O)[C@H](O)[C@H]4O)cccc3c(-c3c4cc(C(=O)O)cc(O)c4c(O)c4c(O[C@@H]5O[C@H](CO)[C@@H](O)[C@H](O)[C@H]5O)cccc34)c2c1` was tested. Which “activity change, negative = inhibition” value did it give?
A: 0%

Q: For `Cc1c(O)cc2c(c1C)O[C@](C)(CCC[C@H](C)CCC[C@H](C)CCCC(C)C)CC2`, which “activity change, negative = inhibition” value is on record?
A: -5.97%

Q: With `NC(Cc1ccc(O)c(O)c1)C(=O)O` (centres undefined) as the compound, how does the “activity change, negative = inhibition” value read?
A: 0%

Q: For `N[C@H](CO)C(=O)O`, which “activity change, negative = inhibition” value is on record?
A: 0%

Q: Which “activity change, negative = inhibition” value does the source give for `O=C1CCC(=O)N1CO` here?
A: -1.52%

Q: Which “activity change, negative = inhibition” value does the source give for `CN1c2c(nc(N)[nH]c2=O)NCC1CNc1ccc(C(=O)NC(CCC(=O)O)C(=O)O)cc1` (centres undefined) here?
A: 1.07%

Q: For `COc1ccc(NC(=O)c2ccc(C(=N)N(C)C)cc2)c(C(=O)Nc2ccc(Cl)cn2)c1`, which “activity change, negative = inhibition” value is on record?
A: -23.6%

Q: With `O=C(O)c1ccccc1NC(=O)N1CCC(c2ccccc2C(F)(F)F)CC1` as the compound, how does the “activity change, negative = inhibition” value read?
A: 0%

Q: `O=C(Cn1c(=O)n(-c2ccc(Cl)cc2)c(=O)c2oc3ccccc3c21)Nc1ccccc1` was tested. Which “activity change, negative = inhibition” value did it give?
A: -11.9%

Q: How did the “activity change, negative = inhibition” value turn out when `Cc1nnc(-c2ccc(-c3ccc(C(=O)Nc4ccc(O)c(N5CCN(C)CC5)c4)cc3)c(C)c2)o1` was run?
A: -24%

Q: Which “activity change, negative = inhibition” value does the source give for `C=CC1=C(C(=O)O)N2C(=O)[C@@H](NC(=O)/C(=N\O)c3csc(N)n3)[C@H]2SC1` (stereo in doubt) here?
A: -8.65%

Q: With `C[C@H](O)CN(C)C` as the compound, how does the “activity change, negative = inhibition” value read?
A: -1.74%

Q: How did the “activity change, negative = inhibition” value turn out when `OCC=Cc1ccccc1` was run?
A: 0%

Q: Which “activity change, negative = inhibition” value does the source give for `CC(C)c1ccc(-n2ncc3c(=O)n(CC(=O)Nc4cc(F)ccc4Cl)cnc32)cc1` here?
A: -20.3%

Q: `CC1(C)[C@H]2C[C@H](C/C=C\CCCC(=O)O)[C@@H](NC(=O)c3csc4ccc(O)cc34)[C@@H]1C2` was tested. Which “activity change, negative = inhibition” value did it give?
A: 16.7%

Q: Which “activity change, negative = inhibition” value does the source give for `Nc1ncnc2c1ncn2[C@H]1O[C@@H](C(=O)N2CCN(CC(=O)Nc3cccc4c3CNC4=O)CC2)[C@H](O)[C@@H]1O` here?
A: -20.3%

Q: How did the Potency turn out when `CCOc1ccc(CNC(=O)Cn2c(=O)c3cccn3c3ccc(F)cc32)cc1` was run?
A: 0.425 µM (active)

Q: `COc1ccc([C@@H]2N[C@H](C(=O)O)Cc3c2[nH]c2ccccc32)cc1CN1CCN(c2ccccc2F)CC1` was tested. Which “activity change, negative = inhibition” value did it give?
A: -22.8%

Q: How did the activity change, negative = inhibition turn out when `CCC(=C(c1ccc(OCCN2CCCC2)cc1)c1ccc(OCCN2CCCC2)cc1)c1ccccc1` was run?
A: 0% [at 11.5 µM]

Q: With `O=C(NC1CCC1)c1ccc(C#Cc2cccc(F)c2)nc1` as the compound, how does the “activity change, negative = inhibition” value read?
A: 8.39%

Q: For `OC[C@H]1O[C@@H]2O[C@H]3[C@H](O)[C@@H](O)[C@@H](O[C@H]4[C@H](O)[C@@H](O)[C@@H](O[C@H]5[C@H](O)[C@@H](O)[C@@H](O[C@H]6[C@H](O)[C@@H](O)[C@@H](O[C@H]7[C@H](O)[C@@H](O)[C@@H](O[C@H]1[C@H](O)[C@@H]2O)O[C@@H]7CO)O[C@@H]6CO)O[C@@H]5CO)O[C@@H]4CO)O[C@@H]3CO`, which “activity change, negative = inhibition” value is on record?
A: 0.893%

Q: With `CC1CCCCC1N(Cc1ccccc1)[S+](=O)([O-])c1ccc([S+](=O)([O-])N(C)C)cc1` (centres undefined) as the compound, how does the “activity change, negative = inhibition” value read?
A: 0.838%

Q: With `CCCCC(O)c1ccccc1` (centres undefined) as the compound, how does the “activity change, negative = inhibition” value read?
A: 1.72%

Q: How did the “activity change, negative = inhibition” value turn out when `COC(=O)CCC[N+](C)(C)C` was run?
A: 8.07%

Q: With `COC(=O)CCC(=O)CN` as the compound, how does the “activity change, negative = inhibition” value read?
A: -1.05%

Q: For `COc1cccc(C(=O)NC(c2ccc(Cl)cc2)c2cc(Cl)c3cccnc3c2O)c1` (centres undefined), which “activity change, negative = inhibition” value is on record?
A: -6.07%

Q: Which “activity change, negative = inhibition” value does the source give for `CC(=O)Oc1cc(C(F)(F)F)ccc1C(=O)O` here?
A: -17%

Q: Which “activity change, negative = inhibition” value does the source give for `COc1ccc(OC)c(-c2ccc(NC(=O)c3ccncc3F)cc2)c1` here?
A: -23.3%

Q: For `Cc1ccc(C)c(Nc2nc3nonc3nc2Nc2cccc(C)c2C)c1`, which “activity change, negative = inhibition” value is on record?
A: 3.21%

Q: How did the “activity change, negative = inhibition” value turn out when `CCCCCCCCCCCCCCCCCC[N+](C)(C)CCC[Si](OC)(OC)OC` was run?
A: -7.83%

Q: `CCn1c(N)c(C(=O)NC)c(=O)c2ccc(C#C[C@@](C)(O)COC)nc21` was tested. Which “activity change, negative = inhibition” value did it give?
A: 3.98%

Q: Which activity change, negative = inhibition does the source give for `O=C(O)C1CN(Cc2ccc(-c3nc4cc(Cc5ccccc5F)ccc4s3)c(F)c2)C1` here?
A: -6.84% [at 11.5 µM]

Q: How did the “activity change, negative = inhibition” value turn out when `C=CC1=C(C(=O)O)N2C(=O)[C@@H](NC(=O)/C(=N\OCC(=O)O)c3csc(N)n3)[C@H]2SC1` was run?
A: -25.7%

Q: With `CCOC(=O)N1c2ccc(C(F)(F)F)cc2C(N(Cc2cc(C(F)(F)F)cc(C(F)(F)F)c2)C(=O)OC)CC1CC` (centres undefined) as the compound, how does the “activity change, negative = inhibition” value read?
A: -13.2%

Q: For `Nc1nc(=O)n([C@@H]2CS[C@H](CO)O2)cc1F`, which “activity change, negative = inhibition” value is on record?
A: 3.71%

Q: With `O=C(O)C1CSC(C(=O)O)N1` (centres undefined) as the compound, how does the “activity change, negative = inhibition” value read?
A: -9.82%

Q: For `COc1cccc(-n2nc(C(=O)O)cc2-c2ccc(C3CCCCC3)c(Cl)c2)c1`, which “activity change, negative = inhibition” value is on record?
A: 0%

Q: How did the “activity change, negative = inhibition” value turn out when `Cn1c(=O)cc(N2CCCC(N)C2)n(Cc2cc(F)ccc2C#N)c1=O` (centres undefined) was run?
A: -28.3%

Q: For `c1ccc2ccccc2c1`, which “activity change, negative = inhibition” value is on record?
A: 4.22%
